Compounds without any hit were thinned out: in the full panel of roughly 83,000, 20% have a hit.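 Growth was measured after 48 h exposure to one concentration of compound in 96-well plates. Values under 10 count as active.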 Calls of active or inactive are those of the source.
Experiments:
Test in all cases: NCI-60 one-dose screen, 48 h (100 = growth as untreated, 0 = no growth, -100 = all killed)
Details in all cases: 10 µM unless noted
SK-MEL-2 melanoma = system: SK-MEL-2 melanoma
EKVX NSCLC = system: EKVX NSCLC
SN12C renal = system: SN12C renal
UO-31 renal = system: UO-31 renal
TK-10 renal = system: TK-10 renal
ACHN renal = system: ACHN renal
CAKI-1 renal = system: CAKI-1 renal
A498 renal = system: A498 renal
CCRF-CEM leukemia = system: CCRF-CEM leukemia
MOLT-4 leukemia = system: MOLT-4 leukemia

Measured: growth

c1ccc2c(c1)CCCc1nnc3nc4ccccc4n3c1-2
inactive: SK-MEL-2 melanoma 70.5% | EKVX NSCLC 37.7% | SN12C renal 48% | UO-31 renal 29.9% | TK-10 renal 41.6% | ACHN renal 35.1% | CAKI-1 renal 22% | A498 renal 54.8% | CCRF-CEM leukemia 31.5% | MOLT-4 leukemia 31.6%

O=C1c2ccccc2C(=O)c2c1cc1c(c2[N+](=O)[O-])OCO1
inactive: EKVX NSCLC 22.9% | SN12C renal 13.9% | CCRF-CEM leukemia 22.9% | MOLT-4 leukemia 28.7%
active: SK-MEL-2 melanoma -30.8% | UO-31 renal -3.07% | TK-10 renal -14.8% | ACHN renal -18.6% | CAKI-1 renal 2.82% | A498 renal -44.9%

O=C1c2cccc3cccc(c23)C(=O)N1C/C=C/c1ccc2c3c(cccc13)C(=O)N(CCO)C2=O
inactive: SK-MEL-2 melanoma 90.7% | EKVX NSCLC 91.5% | SN12C renal 75.7% | UO-31 renal 48.1% | TK-10 renal 98.7% | ACHN renal 34.1% | CAKI-1 renal 63.1% | A498 renal 74.7% | CCRF-CEM leukemia 83.3% | MOLT-4 leukemia 80%

CCCCCCCC/C=C\CCCCCCCCOc1ccc(CC(=O)NCC[N+]2(C)CCOCC2)cc1
inactive: SK-MEL-2 melanoma 112% | EKVX NSCLC 91.2% | SN12C renal 64.1% | UO-31 renal 93.5% | TK-10 renal 44.7% | ACHN renal 82.9% | CAKI-1 renal 53.5% | A498 renal 91.8% | CCRF-CEM leukemia 53% | MOLT-4 leukemia 79.9%

COc1cc(C2C(C(=O)OCc3ccccc3)=C(C)NC(C)=C2C(=O)OCc2ccccc2)cc(OC)c1OC
inactive: EKVX NSCLC 31.5% | SN12C renal 29.1% | UO-31 renal 18.5% | TK-10 renal 34.8% | ACHN renal 16.2% | CAKI-1 renal 26.2% | A498 renal 36.8% | CCRF-CEM leukemia 11.3%
active: SK-MEL-2 melanoma -6.43% | MOLT-4 leukemia -9.95%

COc1ccc(/C=C2\CN(C(=O)C(Cl)Cl)C/C(=C\c3ccc(OC)cc3)C2=O)cc1
inactive: SK-MEL-2 melanoma 68.6% | EKVX NSCLC 14.5% | TK-10 renal 20.4%
active: SN12C renal -38.9% | UO-31 renal -97.8% | ACHN renal -58.3% | CAKI-1 renal -18.9% | A498 renal -73.1% | CCRF-CEM leukemia 9.77% | MOLT-4 leukemia 5.42%

Cc1ccc(-c2nc3nc(-c4ccccc4)nc(N4CCCN(S(C)(=O)=O)CC4)c3o2)cc1
inactive: SK-MEL-2 melanoma 86.2% | EKVX NSCLC 93.7% | SN12C renal 71.8% | UO-31 renal 59.3% | TK-10 renal 66.9% | ACHN renal 46.1% | CAKI-1 renal 63.4% | A498 renal 94.3% | CCRF-CEM leukemia 63.9% | MOLT-4 leukemia 56.3%

Cc1ccc(N2C(=O)CCC2=O)cc1
inactive: SK-MEL-2 melanoma 84.8% | EKVX NSCLC 95.1% | SN12C renal 95.3% | UO-31 renal 97.9% | TK-10 renal 89.9% | ACHN renal 103% | CAKI-1 renal 96.9% | A498 renal 82.3% | CCRF-CEM leukemia 108% | MOLT-4 leukemia 101%

C=CCn1c(SCC(=O)Nc2ccc(/C(C)=N/O)cc2)nnc1-c1cc(-c2ccc(S(N)(=O)=O)cc2)nc2ccccc12
inactive: SK-MEL-2 melanoma 83.7% | EKVX NSCLC 91.8% | SN12C renal 77.7% | UO-31 renal 74.5% | TK-10 renal 121% | ACHN renal 96.9% | CAKI-1 renal 51.9% | A498 renal 89.2% | CCRF-CEM leukemia 45.8% | MOLT-4 leukemia 37.9%

CCN(CC)CCN1C(=O)c2c(c(C)c3c(oc4ccc(OC)cc43)c2C)C1=O
active: ACHN renal 9.28%
inactive: SK-MEL-2 melanoma 115% | EKVX NSCLC 101% | SN12C renal 92.6% | UO-31 renal 17.5% | TK-10 renal 94.3% | CAKI-1 renal 95.8% | A498 renal 90.8% | CCRF-CEM leukemia 90.2% | MOLT-4 leukemia 96.2%

NC(=O)c1c(NC(=O)c2cccc(C(F)(F)F)c2)sc2c1CCC(=O)C2
inactive: A498 renal 53.2%
active: SK-MEL-2 melanoma -18.5% | EKVX NSCLC 9.15% | SN12C renal 3.64% | UO-31 renal -95.9% | TK-10 renal 5.23% | ACHN renal -93.4% | CAKI-1 renal -55% | CCRF-CEM leukemia 0.959% | MOLT-4 leukemia -18.1%

Nc1nc(N)c2c(n1)NC(c1cccc(Nc3ccnc4cc(C(F)(F)F)ccc34)c1)CC(c1ccccc1)=N2 (stereo not given)
inactive: SK-MEL-2 melanoma 35.1% | EKVX NSCLC 51.5% | SN12C renal 65.4% | UO-31 renal 62.6% | TK-10 renal 83.1% | ACHN renal 75.8% | CAKI-1 renal 42.7% | A498 renal 77.8% | CCRF-CEM leukemia 32.4%
active: MOLT-4 leukemia 6.47%

S=c1nc2oc(-c3ccccc3)c(-c3ccccc3)c2c(/N=C\c2ccco2)[nH]1
inactive: SK-MEL-2 melanoma 92.1% | EKVX NSCLC 95.7% | SN12C renal 99.1% | UO-31 renal 81.2% | TK-10 renal 99.6% | ACHN renal 93.8% | CAKI-1 renal 92.3% | A498 renal 101% | CCRF-CEM leukemia 108% | MOLT-4 leukemia 84%

Fc1cccc(-c2ccc3c(c2)C2(CCNCC2)CN3)c1
inactive: SK-MEL-2 melanoma 102% | EKVX NSCLC 96.6% | SN12C renal 94.9% | UO-31 renal 88.2% | TK-10 renal 114% | ACHN renal 100% | CAKI-1 renal 96.1% | A498 renal 102% | CCRF-CEM leukemia 119% | MOLT-4 leukemia 91.7%

O=C(Nc1ccccc1O)c1ccc(CNC(=O)c2ccsc2Nc2ccnc(C(F)(F)F)c2)cc1
inactive: EKVX NSCLC 37.8% | SN12C renal 45.9% | UO-31 renal 19.1% | ACHN renal 20.2%
active: SK-MEL-2 melanoma -20.9% | TK-10 renal -13.7% | CAKI-1 renal 9.72% | A498 renal -14.5% | CCRF-CEM leukemia 5.36% | MOLT-4 leukemia 4.64%

[2H]C([2H])([2H])Oc1ccc(F)cc1/C=C/C(=O)/C=C(O)/C=C/c1cc(F)ccc1OC([2H])([2H])[2H]
inactive: SK-MEL-2 melanoma 98.2% | EKVX NSCLC 107% | SN12C renal 90.7% | UO-31 renal 91.5% | TK-10 renal 121% | ACHN renal 106% | CAKI-1 renal 93.6% | A498 renal 99.4% | CCRF-CEM leukemia 86.9% | MOLT-4 leukemia 75.1%

Cc1cc2c(cc1C)N(C(=O)CCl)CC(=O)N2
active: ACHN renal -8.11% | CCRF-CEM leukemia -19.9%
inactive: SK-MEL-2 melanoma 63.2% | EKVX NSCLC 119% | SN12C renal 39.2% | UO-31 renal 78.3% | TK-10 renal 44.5% | CAKI-1 renal 103% | A498 renal 82.9% | MOLT-4 leukemia 17.1%

Fc1ccc2[nH]cc(-c3nc(-c4c[nH]c5ccncc45)cs3)c2c1
active: SK-MEL-2 melanoma -49.9% | EKVX NSCLC -45.7% | SN12C renal -49.8% | UO-31 renal -69.9% | TK-10 renal -37.4% | ACHN renal -78.2% | CAKI-1 renal -17.4% | CCRF-CEM leukemia -19.2% | MOLT-4 leukemia -32.6%
inactive: A498 renal 62.1%

CC(=C(c1ccc(OCCN2CCCCC2)cc1)c1ccc(OCCN2CCCCC2)cc1)c1ccc(Cl)cc1
active: SK-MEL-2 melanoma -82.9% | EKVX NSCLC -86.4% | SN12C renal -91.1% | UO-31 renal -96% | TK-10 renal -88.5% | ACHN renal -99.1% | CAKI-1 renal -98.4% | A498 renal -85.9% | CCRF-CEM leukemia -71.5% | MOLT-4 leukemia -71.2%

C=C(CNCCO)[C@@H]1CC[C@]2(CO)CC[C@]3(C)[C@H](CC[C@@H]4[C@@]5(C)CCC(N)C(C)(C)[C@@H]5CC[C@]43C)[C@@H]12 (stereo not given in full)
active: SK-MEL-2 melanoma -29.2% | CCRF-CEM leukemia 1.11% | MOLT-4 leukemia 8.81%
inactive: EKVX NSCLC 72% | SN12C renal 71.7% | UO-31 renal 81.7% | TK-10 renal 68.9% | ACHN renal 97.5% | CAKI-1 renal 54.1% | A498 renal 81.7%

O=C(NC1CC(F)C1)c1cc2cccnc2n1-c1ccc(Cl)c(Cl)c1 (stereo not given)
inactive: SK-MEL-2 melanoma 105% | EKVX NSCLC 98.5% | SN12C renal 96.4% | UO-31 renal 69.7% | TK-10 renal 90.2% | ACHN renal 95.5% | CAKI-1 renal 84.4% | A498 renal 99% | CCRF-CEM leukemia 99.7% | MOLT-4 leukemia 98.9%

CC1(C)OB(O)c2cc(-c3nc4ccc5[nH]ncc5c4c4c3CCCC4)ccc21
inactive: SK-MEL-2 melanoma 59.3% | EKVX NSCLC 71.8% | SN12C renal 51.2% | UO-31 renal 34.4% | TK-10 renal 73.4% | ACHN renal 21.1% | CAKI-1 renal 20.8% | A498 renal 21.9% | CCRF-CEM leukemia 50.2% | MOLT-4 leukemia 30.7%

Cc1c(CC(=S)N2CCOCC2)nnn1-c1cccc(C(F)(F)F)c1
inactive: SK-MEL-2 melanoma 111% | EKVX NSCLC 104% | SN12C renal 103% | UO-31 renal 82.9% | TK-10 renal 104% | ACHN renal 106% | CAKI-1 renal 93.2% | A498 renal 102% | CCRF-CEM leukemia 103% | MOLT-4 leukemia 102%

COc1cccc(C(=O)NNc2nc(Cl)nc(Cl)n2)c1
inactive: SK-MEL-2 melanoma 96.3% | EKVX NSCLC 98% | SN12C renal 100% | UO-31 renal 88.4% | TK-10 renal 104% | ACHN renal 101% | CAKI-1 renal 96.1% | A498 renal 96.6% | CCRF-CEM leukemia 101% | MOLT-4 leukemia 101%

Cc1ccc(C=C2C(=O)NC(=O)NC2=O)cc1
inactive: SK-MEL-2 melanoma 104% | EKVX NSCLC 101% | SN12C renal 99.2% | UO-31 renal 89.9% | TK-10 renal 97.8% | ACHN renal 110% | CAKI-1 renal 100% | A498 renal 105% | CCRF-CEM leukemia 103% | MOLT-4 leukemia 95.1%

— PubChem BioAssay (NCI)
